Measured values published in PMC5540273 (PLoS ONE, 2017).

Tests used:
Conditions in all cases: concentration: 1 μM, replicates: in singlicate; n = 1
ERK1 = test system: T1, ERK1
T1 construct: gene MAPK3

ERK2 = test system: T2, ERK2
T2 construct: gene MAPK1

ERK3 = test system: T3, ERK3
T3 construct: gene MAPK6

ERK4 = test system: T4, ERK4
T4 construct: gene MAPK4

ERK5 = test system: T5, ERK5
T5 construct: gene MAPK7

ERK8 = test system: T6, ERK8
T6 construct: gene MAPK15

ERN1 = test system: ERN1
FAK = test system: T7, FAK
T7 construct: gene PTK2

FER = test system: FER
FES = test system: FES
FGFR1 = test system: FGFR1
FGFR2 = test system: FGFR2
FGFR3 = test system: FGFR3
FGFR4 = test system: FGFR4
FGR = test system: FGR
FLT1 = test system: FLT1
FLT3-autoinhibited = test system: FLT3-autoinhibited
FLT3 = test system: FLT3
FLT4 = test system: FLT4
FRK = test system: FRK
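Also: KINOMEscan kinase panel screen.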

Structure (SMILES): COc1cc(Nc2ccnc3cc(-c4ccncc4)ccc23)cc(OC)c1OC.Cl [GW494610]
- %Inh (ERK1): 0%
- %Inh (ERK2): 0%
- %Inh (ERK3): 5%
- %Inh (ERK4): 0%
- %Inh (ERK5): 0%
- %Inh (ERK8): 22%
- %Inh (ERN1): 10%
- %Inh (FAK): 0%
- %Inh (FER): 26%
- %Inh (FES): 0%
- %Inh (FGFR1): 23%
- %Inh (FGFR2): 14%
- %Inh (FGFR3): 15%
- %Inh (FGFR4): 0%
- %Inh (FGR): 81%
- %Inh (FLT1): 21%
- %Inh (FLT3-autoinhibited): 0%
- %Inh (FLT3): 3%
- %Inh (FLT4): 0%
- %Inh (FRK): 44%

Structure (SMILES): Cc1ccc(O)cc1Nc1ccnc2ccc(C(C)(C)C)cc12 [GW856805]
- %Inh (ERK1): 2%
- %Inh (ERK2): 0%
- %Inh (ERK3): 9%
- %Inh (ERK4): 6%
- %Inh (ERK5): 9%
- %Inh (ERK8): 13%
- %Inh (ERN1): 27%
- %Inh (FAK): 34%
- %Inh (FER): 21%
- %Inh (FES): 12%
- %Inh (FGFR1): 14%
- %Inh (FGFR2): 28%
- %Inh (FGFR3): 0%
- %Inh (FGFR4): 0%
- %Inh (FGR): 94.9%
- %Inh (FLT1): 26%
- %Inh (FLT3-autoinhibited): 0%
- %Inh (FLT3): 11%
- %Inh (FLT4): 35%
- %Inh (FRK): 98.9%

Structure (SMILES): Cc1cc(-c2ccnc(Nc3cccc(C#N)c3)n2)cc(C)c1O [GSK1440913]
- %Inh (ERK1): 0%
- %Inh (ERK2): 0%
- %Inh (ERK3): 75%
- %Inh (ERK4): 1%
- %Inh (ERK5): 0%
- %Inh (ERK8): 99.1%
- %Inh (ERN1): 0%
- %Inh (FAK): 0%
- %Inh (FER): 7%
- %Inh (FES): 28%
- %Inh (FGFR1): 0%
- %Inh (FGFR2): 54%
- %Inh (FGFR3): 27%
- %Inh (FGFR4): 14%
- %Inh (FGR): 37%
- %Inh (FLT1): 27%
- %Inh (FLT3-autoinhibited): 12%
- %Inh (FLT3): 48%
- %Inh (FLT4): 15%
- %Inh (FRK): 60%

Structure (SMILES): Cl.Cl.NC(CNC(=O)c1cc(Br)c(-c2ccnc3[nH]ccc23)s1)c1ccccc1 (centres unmarked) [GSK1322949]
- %Inh (ERK1): 4%
- %Inh (ERK2): 0%
- %Inh (ERK3): 4%
- %Inh (ERK4): 27%
- %Inh (ERK5): 0%
- %Inh (ERK8): 24%
- %Inh (ERN1): 13%
- %Inh (FAK): 83%
- %Inh (FER): 10%
- %Inh (FES): 0%
- %Inh (FGFR1): 45%
- %Inh (FGFR2): 39%
- %Inh (FGFR3): 26%
- %Inh (FGFR4): 29%
- %Inh (FGR): 14%
- %Inh (FLT1): 64%
- %Inh (FLT3-autoinhibited): 1%
- %Inh (FLT3): 90.9%
- %Inh (FLT4): 17%
- %Inh (FRK): 0%

Structure (SMILES): Cc1cccc(Nc2nc(NCCN)ncc2C(N)=O)c1 [GSK1292139]
- %Inh (ERK1): 0%
- %Inh (ERK2): 0%
- %Inh (ERK3): 79%
- %Inh (ERK4): 33%
- %Inh (ERK5): 0%
- %Inh (ERK8): 0%
- %Inh (ERN1): 16%
- %Inh (FAK): 5%
- %Inh (FER): 49%
- %Inh (FES): 0%
- %Inh (FGFR1): 0%
- %Inh (FGFR2): 0%
- %Inh (FGFR3): 0%
- %Inh (FGFR4): 0%
- %Inh (FGR): 49%
- %Inh (FLT1): 7%
- %Inh (FLT3-autoinhibited): 15%
- %Inh (FLT3): 13%
- %Inh (FLT4): 0%
- %Inh (FRK): 0%

Structure (SMILES): O=C(O)C(F)(F)F.O=c1[nH]ccc2nc(N[C@@H]3CCNC3)nc(Nc3cc(Cl)cc(Cl)c3)c12 [GSK2188764]
- %Inh (ERK1): 41%
- %Inh (ERK2): 51%
- %Inh (ERK3): 6%
- %Inh (ERK4): 37%
- %Inh (ERK5): 41%
- %Inh (ERK8): 15%
- %Inh (ERN1): 28%
- %Inh (FAK): 41%
- %Inh (FER): 55%
- %Inh (FES): 0%
- %Inh (FGFR1): 0%
- %Inh (FGFR2): 0%
- %Inh (FGFR3): 25%
- %Inh (FGFR4): 27%
- %Inh (FGR): 44%
- %Inh (FLT1): 0%
- %Inh (FLT3-autoinhibited): 67%
- %Inh (FLT3): 23%
- %Inh (FLT4): 9%
- %Inh (FRK): 4%

Structure (SMILES): O=C(Nc1n[nH]c2nc(-c3ccccc3)ccc12)C1CC1 [SB-708999]
- %Inh (ERK1): 0%
- %Inh (ERK2): 3%
- %Inh (ERK3): 46%
- %Inh (ERK4): 0%
- %Inh (ERK5): 0%
- %Inh (ERK8): 99.5%
- %Inh (ERN1): 0%
- %Inh (FAK): 0%
- %Inh (FER): 5%
- %Inh (FES): 5%
- %Inh (FGFR1): 0%
- %Inh (FGFR2): 33%
- %Inh (FGFR3): 26%
- %Inh (FGFR4): 12%
- %Inh (FGR): 9%
- %Inh (FLT1): 11%
- %Inh (FLT3-autoinhibited): 0%
- %Inh (FLT3): 42%
- %Inh (FLT4): 4%
- %Inh (FRK): 5%

Structure (SMILES): CCNc1nccc(-c2c(-c3ccc(F)cc3)ncn2C2CCN(C)CC2)n1
- %Inh (ERK1): 0%
- %Inh (ERK2): 0%
- %Inh (ERK3): 0%
- %Inh (ERK4): 0%
- %Inh (ERK5): 0%
- %Inh (ERK8): 4%
- %Inh (ERN1): 100%
- %Inh (FAK): 0%
- %Inh (FER): 0%
- %Inh (FES): 0%
- %Inh (FGFR1): 0%
- %Inh (FGFR2): 6%
- %Inh (FGFR3): 0%
- %Inh (FGFR4): 0%
- %Inh (FGR): 0%
- %Inh (FLT1): 18%
- %Inh (FLT3-autoinhibited): 0%
- %Inh (FLT3): 24%
- %Inh (FLT4): 6%
- %Inh (FRK): 0%

Structure (SMILES): Cn1cc(-c2ccc3c(c2)CCN3C(=O)Cc2cc(F)cc(F)c2F)c2c(N)ncnc21 [GSK2634140]
- %Inh (ERK1): 9%
- %Inh (ERK2): 9%
- %Inh (ERK3): 0%
- %Inh (ERK4): 0%
- %Inh (ERK5): 0%
- %Inh (ERK8): 0%
- %Inh (ERN1): 11%
- %Inh (FAK): 5%
- %Inh (FER): 39%
- %Inh (FES): 0%
- %Inh (FGFR1): 0%
- %Inh (FGFR2): 0%
- %Inh (FGFR3): 0%
- %Inh (FGFR4): 0%
- %Inh (FGR): 48%
- %Inh (FLT1): 59%
- %Inh (FLT3-autoinhibited): 0%
- %Inh (FLT3): 31%
- %Inh (FLT4): 14%
- %Inh (FRK): 10%

Structure (SMILES): COc1ccc(NC(=O)c2ccoc2)cc1-c1ccc(C(=O)NCC2CC2)cc1 [GW810437]
- %Inh (ERK1): 0%
- %Inh (ERK2): 7%
- %Inh (ERK3): 0%
- %Inh (ERK4): 6%
- %Inh (ERK5): 7%
- %Inh (ERK8): 0%
- %Inh (ERN1): 33%
- %Inh (FAK): 0%
- %Inh (FER): 0%
- %Inh (FES): 7%
- %Inh (FGFR1): 3%
- %Inh (FGFR2): 0%
- %Inh (FGFR3): 0%
- %Inh (FGFR4): 1%
- %Inh (FGR): 0%
- %Inh (FLT1): 0%
- %Inh (FLT3-autoinhibited): 0%
- %Inh (FLT3): 0%
- %Inh (FLT4): 12%
- %Inh (FRK): 14%
